This experiment has as its target T1, BstYI NN1 (K133N/S172N) (Bacillus stearothermophilus, K133N,S172N).
T1 chain: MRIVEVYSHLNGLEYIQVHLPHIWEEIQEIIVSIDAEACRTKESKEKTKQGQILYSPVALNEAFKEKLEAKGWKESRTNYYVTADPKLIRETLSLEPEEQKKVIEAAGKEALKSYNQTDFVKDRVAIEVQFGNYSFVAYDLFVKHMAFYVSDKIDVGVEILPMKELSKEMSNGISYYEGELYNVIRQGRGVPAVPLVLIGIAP
As to the kind of experiment: cleavage_in_vitro; 60 C. The note with it: label: radiolabel; dsDNA, one strand shown.

In turn, AGATCC showed a cleavage activity of 7 fold lower than AGATCT.

These data come from US20050164186, “Alteration of restriction endonuclease specificity by genetic selection” (published 2005).
